Source: PubChem (National Center for Advancing Translational Sciences (NCATS))
ALDH1A1 block: blocks purified human ALDH1A1 activity; Purified ALDH1A1, NADH fluorescence, propionaldehyde substrate; Potency, µM (titrated, usually from 75.3 µM), hits mostly inhibitors; AID 1030; 7.3% of 220,000 active; active = well fitted inhibition curve with a large enough effect, not every such curve was filed as active; inconclusive = small, poorly fitted or top-dose-only effect, or another doubt; inactive = no such curve, though single readings can be large or run the other way
Target sequence (P00352 whole entry, looked up): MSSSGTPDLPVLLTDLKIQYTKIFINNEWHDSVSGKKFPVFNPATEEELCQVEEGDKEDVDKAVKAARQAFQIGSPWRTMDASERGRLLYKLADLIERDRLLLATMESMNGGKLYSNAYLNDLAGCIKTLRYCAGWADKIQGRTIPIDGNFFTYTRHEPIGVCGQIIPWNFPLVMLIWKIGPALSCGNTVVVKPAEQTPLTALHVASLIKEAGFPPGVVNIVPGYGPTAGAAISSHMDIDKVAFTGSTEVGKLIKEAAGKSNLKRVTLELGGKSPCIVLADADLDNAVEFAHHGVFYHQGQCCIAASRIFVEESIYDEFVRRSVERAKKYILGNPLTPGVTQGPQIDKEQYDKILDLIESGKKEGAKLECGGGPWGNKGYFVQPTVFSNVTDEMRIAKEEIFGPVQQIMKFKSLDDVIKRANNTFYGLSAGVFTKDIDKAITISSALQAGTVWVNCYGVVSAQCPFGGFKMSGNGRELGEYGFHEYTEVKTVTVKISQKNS
Tau fluor counter: counter-screen for tau fibril formation inhibitors; tau K18 P301L Alexa594 fluorescence, heparin fibrillization; Potency, µM (doses to about 57.7 µM); 0.93% of 280,000 active; also: nearly all actives have a fitted effect of over 55% in size
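Human K18 P301L tau (15 uM unlabeled plus 0.24 uM Alexa 594-labeled, final) in 100 mM sodium acetate pH 7 was mixed with compound and 20 uM heparin and incubated 6 hr at 37 C.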
JMJD2E inh: JMJD2E (human) inhibition; AID 2147; 1.6% of 230,000 active; Potency, µM (titrated, usually from 57.1 µM), hits mostly inhibitors; B2RXH2; JMJD2E catalytic domain, FDH-coupled NADH fluorescence (FDH is formaldehyde dehydrogenase); also: nearly all actives have a fitted effect of over 50% in size
HPGD inh: inhibitors of human 15-hydroxyprostaglandin dehydrogenase (HPGD) | P15428 | purified HPGD, NADH fluorescence kinetic, PGE2 substrate | Potency, µM, most hits filed as inhibitors | 4.3% of 150,000 active | AID 894; active = well fitted inhibition curve with a large enough effect, not every such curve was filed as active; inconclusive = small, poorly fitted or top-dose-only effect, or another doubt; inactive = no such curve, though single readings can be large or run the other way
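NADH formation kinetics: reaction with 30 uM PGE2 and 1 mM NAD+ (final), 20 nM enzyme, Tris-HCl pH 8 with Tween 20, after 15 min compound preincubation at room temperature. Fluorescence change, last versus first of five reads.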
Tau fibril ThT: tau fibrillization inhibition (ThT binding) | P10636 | recombinant tau K18 P301L (four-repeat tau fragment), heparin-induced fibrillization, ThT fluorescence | Potency, µM (series often up to 57.4 µM), usual class: inhibitors | 2.1% of 270,000 active | AID 1460; also: nearly all actives have a fitted effect of over 55% in size
Target sequence (P10636 561-689 P618L limits assumed): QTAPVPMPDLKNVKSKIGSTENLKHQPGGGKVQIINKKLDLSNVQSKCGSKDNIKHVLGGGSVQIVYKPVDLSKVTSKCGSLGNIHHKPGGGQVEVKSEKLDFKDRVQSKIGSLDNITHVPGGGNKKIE
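Tau K18 P301L fragment (15 uM unlabeled plus 0.24 uM Alexa 594-labeled) in 100 mM sodium acetate pH 7 with compound, fibrillization induced by 20 uM heparin for 6 hr at 37 C. Thioflavin T (30 uM) added, fluorescence read after 1 hr (ex 450, em 510 nm).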
Tau FP inhib: tau fibrillization inhibition (FP). AID 1468. K18 P301L tau heparin fibrillization, Alexa594 FP, 6 h. 0.39% of 280,000 active. Potency, µM (top dose mostly 57.7 µM), hits mostly inhibitors; also: nearly all actives have a fitted effect of over 55% in size
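Human K18 P301L fragment (15 uM unlabeled plus 0.24 uM Alexa 594-labeled) in 100 mM sodium acetate pH 7 with compound, aggregation induced by 20 uM heparin for 6 hr at 37 C. ThT (30 uM) added for 1 hr, then Alexa 594 FP read.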
A number is an active result; n = inactive; u = inconclusive; x = no result given; ! = a repeat was not active; [ ] = remark or other dose. A selection: hits, their analogues and other compounds. The true share with any hit is near 9.9%. Unless noted, calls follow the shape of the dose curve; as a rule, active = well fitted curve in the direction sought with a large enough effect; inconclusive = small, poorly fitted or top-dose-only effect, or another doubt; inactive = no such curve, though single readings can be large; an effect the other way counts as inactive or inconclusive.

SMILES | ALDH1A1 block | Tau fluor counter | JMJD2E inh | HPGD inh | Tau fibril ThT | Tau FP inhib
Oc1nc(Nc2ccccc2)sc1/C=C1\C=Nc2ccccc21 | x | 8.9µM[quencher] | u | x | 3.5µM | n
COC(=O)c1cccc(NC(=O)c2cc(OC)c(OC)c(OC)c2Br)c1 | 39.8µM | n | n | u | n | n
CC(C)CC1CC(=O)OC1(C)C(=O)CSc1nc2ccccc2s1 (stereo not given) | 8.9µM | n | n | n | u | n
CCOC(=O)c1c(NC(=O)c2cc(-c3ccc(O)cc3)on2)sc(C(C)=O)c1C | 22.4µM | n | n | 17.8µM | n | n
CC1(OC(=O)CCc2ccccc2)C(=O)C=C2C=C(C3CC3)OC=C2C1=O (stereo not given) | n | n | n | n | u | u
Cc1cccc2sc(NNC(=O)C3COc4ccccc4O3)nc12 (stereo not given) | n | n | u | 28.2µM | u | n
Cc1ccc(NC(=S)NNc2ncc(C(F)(F)F)cc2Cl)cc1 | 10µM | n | n | n | n | n
COc1cccc(CNC(=O)C2CCC(CNS(=O)(=O)c3cccc4nsnc34)CC2)c1 (stereo not given) | 20µM | n | n | n | n | n
Cc1cccc(-c2cc(=O)c3cc(Br)ccc3o2)c1 | n | n | n | n | u | n
O=C(N/C(=C/c1ccc(Cl)cc1)c1nc2ccccc2[nH]1)c1ccco1 | u | n | u | u | n | n
COc1ccc(CCNC(=O)c2ccc(CNS(=O)(=O)c3ccccc3)cc2)cc1OC | 2.51µM | n | n | n | u | n
CSc1n[nH]c(=O)n1-c1cccc(Cl)c1 | x | n | n | x | n | n
O=C(O)CSc1c(-c2ccccc2)c2cc(Cl)ccc2[nH]c1=O | n | n | n | n | n | u
CCc1ccccc1N1C(=O)N(Cc2ccc(C#N)cc2)c2ccccc2S1(=O)=O | x | n | x | x | n | u
COC(=O)N/N=C(\C)c1ccc(C)c([N+](=O)[O-])c1 | u | n | n | n | n | n
COc1ccc(NC(=O)CNc2ccc(C#N)cc2)cc1 | 22µM | n | n | x | n | n
O=S(=O)(c1ccccc1)c1nc(-c2ccccc2)oc1NCc1cccnc1 | 25.1µM | n | n | n | n | n
CCOc1cc(/C=C2/NC(=S)NC2=O)ccc1OCc1ccc([N+](=O)[O-])cc1 | n | n | n | n | u | n
CCOC(=O)N1CCN(c2ccc([N+](=O)[O-])cc2)CC1 | u | n | n | n | 3.98µM | n
CC(C)C(Nc1ncnc2c1oc1ccccc12)C(=O)O (stereo not given) | n | n | u | x | n | n
Clc1nssc1=Nc1ccccc1 | 1.6µM | n | 10µM | x | 28µM | 40µM
CCOC(=O)c1nnc(-c2ccccc2)nc1Sc1c(Cl)cccc1Cl | n | u | n | n | 11.2µM | n
O=C(CN1C(=O)C2CC=CCC2C1=O)Nc1ccc(S(=O)(=O)Nc2nccs2)cc1 (stereo not given) | x | n | n | x | x | n
O=C1c2ccccc2C(=O)c2c1ccc1c(=O)n(C3CCCCC3)[nH]c21 | n | u | n | 14µM | u | n
O=C(NCC1CCCO1)c1ccc(COc2ccc(Cl)cc2)cc1 (stereo not given) | n | n | n | x | n | n
SMILES | ALDH1A1 block | Tau fluor counter | JMJD2E inh | HPGD inh | Tau fibril ThT | Tau FP inhib
Cc1cccc(-c2nc(CSc3nncn4c3cc3oc(C)cc34)c(C)o2)c1 | x | n | x | x | u | n
CC(=O)C1=C(C)NC(SCC(=O)Nc2nccs2)=C(C#N)C1c1ccccc1Cl (stereo not given) | u | n | n | n | n | n
Cc1ccc(S(=O)(=O)NCc2ccncc2)cc1 | n | n | n | n | n | n
N#C/C(=C\c1ccc(N2CCOCC2)c([N+](=O)[O-])c1)c1nc2ccccc2[nH]1 | u | 22µM[quencher] | n | n | 5µM | n
CC(C)(C)c1ccc(S(=O)(=O)NCC(=O)N2CCN(C(=O)c3ccco3)CC2)cc1 | 1.6µM | n | n | n | n | n
CC(C)NC(=O)C1=CC(c2ccc3c(c2)OCO3)=NS(=O)(=O)N1C | x | n | x | x | n | n
CCN(CC)C(=O)c1sc(N)c(C(=O)OC(C)C)c1C | u | n | n | 20µM | n | n
COC(=O)CNC(=O)c1cc(-c2ccncc2)nc2c(C)c(Cl)ccc12 | 12.6µM | n | n | x | n | n
COC(=O)[C@@H](NC(=O)Nc1ccc(OC(F)(F)F)cc1)C(C)C | u | n | n | 28.2µM | n | n
Cc1cc(C(=O)Nc2c(F)c(F)c(F)c(F)c2F)n(-c2ccccc2)n1 | n | n | n | x | n | n
COc1ccc(NC(=O)CSc2ccc(-c3ccccn3)nn2)cc1OC | 14µM | n | u | n | u | n
COC(=O)C1CCN(CC(=O)Nc2sc3c(c2C#N)CCC3)CC1 | n | n | n | n | n | n
Cc1ccc(OCCSc2nc3ccccc3n2CC(=O)N2CCCCC2)c(C)c1 | x | n | x | x | u | n
CC(C)Oc1ccc(C(=O)N2CCCc3ccccc32)cc1 | u | n | n | 22µM | n | n
CN1C(=S)N(c2cccnc2)C(=O)/C1=C\c1ccc(C(C)(C)C)cc1 | 7.08µM | n | n | x | u | n
Oc1cccc(CN2CCCCC2)c1 | n | n | n | n | n | n
Cc1ccc2cc(C#N)c(NCCNC(=O)C3CC3)nc2c1C | u | n | u | x | n | n
Nc1[nH]n(-c2ccccc2)c(=O)c1N=Nc1ccc2c(c1)OCCO2 | u | 11µM[quencher] | n | x | 6.3µM | n
COc1ccc(NS(=O)(=O)c2cc(C)ccc2OC)cc1OC | n | n | n | n | n | n
O=C(O)CCSc1nnnn1-c1ccccc1 | n | n | n | x | n | n
CC(=O)c1ccc(Sc2nnnn2-c2ccccc2)c([N+](=O)[O-])c1 | 16µM | n | n | n | n | n
O=C(c1ccco1)N1CCN(c2ncnc3scc(-c4cccs4)c23)CC1 | n | n | n | n | n | n
COc1cccc(OC)c1CC1SC(=O)NC1=O (stereo not given) | n | n | n | x | n | n
CN(C)CCCN1c2ccc3ccccc3c2Sc2cccc(Cl)c21 | n[13.5 µM] | x | x | n | x | x
Cc1n[nH]c(=O)nc1NCC1CCCO1 (stereo not given) | u | n | n | 28µM | n | n
Cc1nnc(NC(=O)Cn2cnc3c2c(=O)n(C)c(=O)n3C)s1 | n | n | n | n | n | n
Cc1cccc(CN2CCN(C(=O)c3ccccc3F)CC2)c1 | u | n | u | n | n | n
O=c1oc2ccccc2nc1/C=C(O)/C=C\c1ccccc1 | 13µM | n | 20µM | n | 28µM | u
CCOC(=O)c1c(-c2ccc(OC)cc2)csc1/N=C/C1=C(O)CCCC1=O | 2.2µM | u | n | n | u | n
